# An excerpt weighted towards active compounds, which were near 15% of everything screened.
# TDP1 cell noCPT: qHTS for Inhibitors of human tyrosyl-DNA phosphodiesterase 1 (TDP1): qHTS in cells in absence of CPT; actives 15% (n = 420,000); DT40 Tdp1-/- hTDP1 cells, no CPT, ATP luminescence, 48 h; Potency, µM (series often up to 46.2 µM), for the others: at the top dose activity change, negative = growth inhibition, usual class: inhibitors; further: nearly all actives have a fitted effect of over 55% in size
#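 Cells were dispensed at 400 per well, compounds added by pin tool, plates incubated ≥48 hr at 37 °C, then CellTiter-Glo added for 30 min at room temperature before luminescence reading. Line: DT40 Tdp1-/- complemented with hTDP1; camptothecin omitted.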
# Gal4-VP16 FLuc: inhibits Gal4-VP16 luciferase reporter, ROR gamma counter-screen | Drosophila S2 Gal4-VP16 UAS-luciferase, luminescence, 20 h | Potency, µM (highest dose often 53.6 µM), without a hit: at the top dose activity, negative = inhibition, usual class: inhibitors | actives 3.5% (n = 310,000);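 further: Gal4-VP16 expression switched on by copper sulfate through the metallothionein promoter; nearly all actives have a fitted effect of over 50% in size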
# 12-LOX inh: ALOX12 (human) lipoxygenase inhibition; P18054; purified 12hLO, xylenol orange hydroperoxide absorbance; Potency, µM (highest dose often 108 µM), inactives show at the top dose activity change, negative = inhibition, most hits filed as inhibitors; actives 1.1% (n = 580,000)
#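 Purified human 12hLO at 150 nM in 25 mM Hepes, 0.01% Triton X-100, pH 7.0, preincubated 15 min at room temperature with compound. Reaction started with 40 uM arachidonic acid, 30 min at room temperature. Hydroperoxide measured by Fe-xylenol orange, 573/405 nm absorbance ratio.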
# RORg inh: ROR gamma (mouse) transcription inhibition; Potency, µM (top dose mostly 53.6 µM), for the others: top-dose activity change, negative = inhibition, hits mostly inhibitors; Drosophila S2 Gal4-RORgamma UAS-luciferase reporter, 20 h; actives 5.4% (n = 310,000); AID 2551; further: nearly all actives have a fitted effect of over 60% in size
#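 Using a luciferase readout, inhibitors were identified by reduced reporter activity in Drosophila cells coexpressing a copper-inducible Gal4–ROR gamma fusion and UAS-driven Photinus luciferase, incubated 20 hr after 700 uM copper sulfate.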
# ELG1 DNA repair: blocks ELG1-dependent DNA repair in HEK293T cells | HEK293T ELG1-luciferase reporter, luminescence, 16 h; DNA damage induced by 5-fluorouridine | Potency, µM (highest dose often 46.1 µM), for the others: top-dose activity change, negative = inhibition, actives largely listed as inhibitors | actives 2.3% (n = 330,000) | AID 504467; further: nearly all actives have a fitted effect of over 55% in size
#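 Luminescence from the luciferase reporter, measured 30 min after ONE-Glo reagent at room temperature, was the read-out. Beforehand, 2,000 cells per well were exposed for 16 hr at 37 °C to 5-fluorouridine together with compound or vehicle.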
# DT40 TDP1 CPT: growth inhibition of DT40 Tdp1-/-;hTDP1 cells with camptothecin (screen for TDP1 inhibitors); chicken DT40 Tdp1-/-;hTDP1 cells + 20 nM CPT, ATP luminescence, 48 h; Potency, µM (highest dose often 46.2 µM), for inactives: top-dose activity change, negative = growth inhibition, actives largely listed as inhibitors; actives 12% (n = 420,000); AID 686979; further: nearly all actives have a fitted effect of over 55% in size
#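 Cell growth measured by CellTiter-Glo luminescence after a minimum 48 h, 37 C compound exposure with 20 nM CPT in Tdp1-knockout DT40 cells stably expressing hTDP1, seeded 400/well; qHTS titration format.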
# Numbers without * were called inactive; ? = inconclusive; · = no result given; [ ] = another dose, or the depositor's remark. The call rests on the fitted dose curve; in most records, active means well fitted curve in the direction sought with a large enough effect; inconclusive means small, poorly fitted or top-dose-only effect, or another doubt; inactive means no such curve, though single readings can be large; an effect the other way counts as inactive or inconclusive. On the % scale 0 is the no-effect control and ±100 the full control effect; potency means the concentration at half of the fitted maximal effect.
SMILES,TDP1 cell noCPT,Gal4-VP16 FLuc,12-LOX inh,RORg inh,ELG1 DNA repair,DT40 TDP1 CPT
COc1cc2ncnc(NCCCN3CCOCC3)c2cc1OC,4%,-6%,?,9%,11%,6%
COc1ccc(O)c(/C=C2/SC(=S)N(Cc3ccccc3)C2=O)c1,21µM*,17%,0%,-10%,-3%,?
Cc1ccc(NC2(c3nnnn3-c3c(C)cccc3C)CCCCC2)cc1,23µM*,?,-1%,-31%,-1%,?
CN(C)CCCNC(=O)CC1C[C@H](C(=O)N2CCCCC2)[C@@]2(CCc3ccccc3)c3[nH]c4ccccc4c3CCN2C1=O (some centres undefined),13µM*,·,?,·,1%,21µM*
CCOC(=O)c1cc(C)sc1NC(=O)CN1CCN(C(=O)c2ccco2)CC1,?,6%,?,-2%,3%,23µM*
CC(C)(C)OC(=O)N(CCc1ccccc1)Cc1ccc(OCc2cccc(NC(=O)C3CC3)c2)cc1,4.6µM*,·,?,·,·,5.8µM*
CCn1c(=O)cc(SCC(=O)N2CCN(c3cc(C)ccc3C)CC2)c2ccccc21,?,·,3%,·,·,16µM*
CCn1cc(C(=O)OCC(=O)Nc2ccccc2OC(F)F)c(=O)c2ccc(C)nc21,?,·,-9%,·,-1%,-29%
C/C(=N\Nc1nc(C)cc(C)n1)c1ccc(N2CCOCC2)cc1,?,-5%,-2%,11µM*,-12%,?
COc1cccc(CNC(=O)CN2C(=O)N(c3cccc(C)c3)S(=O)(=O)c3ccccc32)c1OC,·,·,-11%,·,·,·
N#CC1(NC(=O)Cc2c[nH]c3cc(F)ccc23)CCC1,·,·,3%,·,·,·
c1ccc(-c2nnn(Cc3ncc(-c4ccccc4)o3)n2)cc1,·,·,21%,·,·,·
O=C(Nc1nn(-c2cccc(F)c2)c2cccc(N3CCOCC3)c12)C1CCC1,·,·,36%,·,·,·
CN(C1CCCCC1)S(=O)(=O)c1ccc2c(c1)c(=O)c(C(=O)NCCc1ccc(Cl)cc1)cn2C,21µM*,·,?,·,·,?
CCOC(=O)c1cc(-c2ccc(C)cc2)n(CCC(=O)Nc2ccc(OC)c(OC)c2)c1C,18µM*,·,-13%,·,·,?
Cc1nn2c(c1-c1ccccc1OCc1ccccc1)N(C(=O)C1CCC1)CCC2,·,·,-3%[176 µM],·,·,·
CCC(=O)N1CCc2cc(Br)cc(S(=O)(=O)N3CCCC(C(=O)Nc4ccc(CC)cc4)C3)c21 (centres undefined),?,·,-16%,·,·,-17%
COc1cc(C(=O)N(Cc2ccccc2)c2cccc(C)c2)ccc1OCC(=O)N1CCOCC1,16µM*,·,1%,·,·,?

# Assay outcomes: PubChem, National Center for Advancing Translational Sciences (NCATS)
